Measurements published in PubChem BioAssay AID1069 (NMMLSC, 2008).

Assay: LNCaP granularity increase inducers, single-point recheck – cell-based, side scatter shift, flow cytometry, confirmation (AID 1069);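 note: LNCaP human prostate cancer cells in low-serum medium with charcoal-stripped FBS; percent of cells with raised granularity gated so DMSO controls show 10%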
Conditions: LNCaP differentiation, 4 d, side scatter shift, at 10 µM, stronger effect = higher value

Row | SMILES | side scatter shift
1 | Cc1ccccc1-c1nc(CN2CCC(C(=O)NCC3CCCO3)CC2)c(C)o1 (stereo not drawn) | 7.1%
2 | CCOC(=O)C1CCN(S(=O)(=O)c2ccc(-c3nc4ccccc4s3)s2)CC1 | 7.85%
3 | COc1ccc(NC(=O)NCCCN2CCN(c3cc(C)ccc3C)CC2)cc1 | 7.1%
4 | O=C1CCCc2c1cc(C(=O)NC1CCSC1=O)c(=O)n2-c1ccccc1 (stereo not drawn) | 4.8%
5 | Cc1ccc(CNc2nc3ccccc3n3nnnc23)cc1 | 7%
6 | COC(=O)c1cc(-c2ccccc2)sc1NC(=O)c1cc(C)on1 | 13.2%
7 | COc1ccc(-c2ccc(-c3noc(-c4ccccc4)n3)c(OC)n2)cc1 | 22.5%
8 | Cc1noc(/C=C/c2ccco2)c1S(=O)(=O)N1CCC(C(=O)N2CCc3ccccc3C2)CC1 | 7.3%
9 | CCN1C=C(Cc2cccs2)C2=C(C1)C(c1cccs1)C(C#N)=C(N)O2 (stereo not drawn) | 5.2%
10 | COC(=O)C1=C(C)N=c2s/c(=C/c3cccs3)c(=O)n2C1c1cccs1 (stereo not drawn) | 12.7%
11 | O=C(c1ccccc1)c1ccc(N2CCNCC2)cc1 | 7.95%
12 | O=c1cc(N2CCc3ccccc3C2)[nH]c(=O)n1C1CCCCC1 | 5.9%
13 | Cc1ccc(-c2noc(CCC(=O)NC3CCN(Cc4ccccc4)CC3)n2)cc1 | 4.5%
14 | CCOC(=O)N1CCN(C(=O)CN(c2cccc(C(F)(F)F)c2)S(=O)(=O)c2ccccc2)CC1 | 5.4%
15 | CCOC(=O)c1ccc(NC(=O)Nc2ccc3c4c(cccc24)C(=O)N3CC)cc1 | 8.75%
16 | Cc1ccccc1-c1nc(CN2CCCC(C(=O)NCc3cccnc3)C2)c(C)o1 (stereo not drawn) | 7.35%
17 | Cc1cccc(-c2nc(CN3CCCC(C(=O)NC4CCCCC4)C3)c(C)o2)c1 (stereo not drawn) | 7.35%
18 | CCc1ccc(-c2nc(CN3CCC(C(=O)NCCN(CC)c4ccccc4)CC3)c(C)o2)cc1 | 24.1%
19 | CCN(CC)CC(=O)Nc1ccc(-c2nc3cc(NC(=O)CN(CC)CC)ccc3o2)cc1 | 42%

Row | SMILES | side scatter shift
20 | COc1ccc(-n2c(C)nc3c(cnn3-c3ccc(Cl)cc3)c2=O)cc1 | 5.6%
21 | Cc1cc(C)n2nnnc2c1C#N | 6.4%
22 | Cc1nc2c3cnn(-c4ccccc4)c3ncn2n1 | 1.75%
23 | CCOC(=O)N1CCN(C(=O)C2CCCN(Cc3nc(-c4ccc(Cl)cc4)oc3C)C2)CC1 (stereo not drawn) | 4.15%
24 | COc1ccc(CCNC(=O)C2CCN(Cc3nc(-c4cccc(Cl)c4)oc3C)CC2)cc1OC | 12.2%
25 | COc1ccc(-c2noc(CCC(=O)NCCCN3CCC(Cc4ccccc4)CC3)n2)cc1 | 28.6%
26 | CCN1CCN(C(c2cccs2)C(C)NS(=O)(=O)c2ccc(Br)cc2)CC1 (stereo not drawn) | 17.8%
27 | Cc1ccccc1CS(=O)(=O)CCC(=O)NCCCN1CCN(c2ccccc2F)CC1 | 6.05%
28 | CCOC(=O)N1CCN(C(=O)C2CCN(Cc3nc(-c4ccccc4C)oc3C)CC2)CC1 | 5.15%
29 | O=S(=O)(Nc1cccc2ncccc12)c1cccs1 | 5.95%
30 | CCOC(=O)c1c(NCc2ccc3c(c2)OCO3)c2ccccc2[nH]c1=O | 4.75%
31 | Cn1nc(-c2ccc(Cl)cc2)c2cc(C(=O)NCCCN3CCOCC3)sc21 | 27.4%
32 | O=C(CCn1c(=O)[nH]c2ccccc2c1=O)NCCCN1CCN(c2cccc(Cl)c2)CC1 | 11.1%
33 | CCc1ccc(-c2nc(CN3CCC(C(=O)NCc4ccccc4OC)CC3)c(C)o2)cc1 | 14.5%
34 | CCSc1nnc(Cn2c(=O)sc3ccccc32)n1-c1ccccc1C | 9.7%
35 | Cc1cc(NC(=O)CSc2nnc(C3CC3)n2C)no1 | 9.3%
36 | COc1ccc(-c2cc(C(=O)NCc3ccc(Cl)cc3)no2)cc1OC | 7.15%
37 | Cc1oc(-c2cccc(Cl)c2)nc1CN1CCC(C(=O)NCc2ccco2)CC1 | 6.2%
38 | COC(=O)Nc1sc2c(c1C(N)=O)CCCCCC2 | 5.65%
